High-throughput results (PubChem BioAssay)
Shown are actives, neighbours in structure and some others; about 19% of the full set was active somewhere.
ELG1 repair inh – blocks ELG1-dependent DNA repair in HEK293T cells | HEK293T ELG1-luciferase reporter, luminescence, 16 h; DNA damage induced by 5-fluorouridine | Potency, µM (series often up to 46.1 µM), hits mostly inhibitors | 330,000 tested, 2.3% active; further: nearly all actives have a fitted effect of over 55% in size
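Cells (2,000 per well) received 5-fluorouridine plus test compound or DMSO and were incubated 16 hr at 37 °C, 5% CO2. Luciferase activity was read by luminescence 30 min after ONE-Glo addition; signal suppression marked inhibition of damage-induced ELG1 function.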
HT1080-NT tox – kills 2HG-producing HT-1080-NT fibrosarcoma cells; 360,000 tested, 1.6% active; AID 686970; HT-1080-NT fibrosarcoma viability, CellTiter-Glo ATP luminescence, 48 h; Potency, µM (titrated, usually from 46.1 µM), usual class: cytotoxic;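 further: NT is the 2HG producing partner of a matched IDH1 knockdown line; nearly all actives have a fitted effect of over 55% in size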
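A 48-hour cytotoxicity screen used HT-1080-NT cells plated 2 hours before compound delivery. ATP-based CellTiter-Glo luminescence measured viability, normalized to DMSO and no-cell controls.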
TDP1 cell CPT – growth inhibition of DT40 Tdp1-/-;hTDP1 cells with camptothecin (screen for TDP1 inhibitors); chicken DT40 Tdp1-/-;hTDP1 cells + 20 nM CPT, ATP luminescence, 48 h; Potency, µM (top dose mostly 46.2 µM), usual class: inhibitors; 420,000 tested, 12% active; AID 686979; further: nearly all actives have a fitted effect of over 55% in size
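Chicken DT40 Tdp1-/- cells stably complemented with human TDP1 were seeded at 400 cells/well in medium containing 20 nM camptothecin, exposed to pin-transferred compounds, and grown at 37 °C for at least 48 hr. Viability was read as ATP luminescence.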
DT40 TDP1 no CPT – qHTS for Inhibitors of human tyrosyl-DNA phosphodiesterase 1 (TDP1): qHTS in cells in absence of CPT. 420,000 tested, 15% active. Potency, µM (titrated, usually from 46.2 µM), actives largely listed as inhibitors. AID 686978, 2013. DT40 Tdp1-/- hTDP1 cells, no CPT, ATP luminescence, 48 h; further: nearly all actives have a fitted effect of over 55% in size
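A cellular qHTS used chicken DT40 cells lacking endogenous Tdp1 but carrying stably transfected human TDP1. Compounds were applied without camptothecin, and cell growth kinetics were judged by ATP-dependent luminescence after ≥48 hr.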
IL-1B inflam inh – blocks inflammasome-driven IL-1 beta release. activity change, % at 57.5 µM. THP-1 LPS/ATP IL-1B secretion, AlphaLISA, 16 h; hits give low values. 360,000 tested, 4.7% active; in the data active means activity change below about -50%; inconclusive means mostly about -30% to -49%
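Secreted IL-1B measured by AlphaLISA bead assay after 16 h compound exposure of THP-1 cells; compounds (final up to 57.5 uM) added 1 h before LPS (250 ng/mL) and ATP (1.25 mM) stimulation; lower signal means less secretion.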
HT1080 IDH1KD tx – toxicity to HT-1080 IDH1 knockdown cells (counter line); HT-1080 IDH1 knockdown viability, ATP luminescence, 48 h; Potency, µM (titrated, usually from 46.1 µM), hits mostly cytotoxic; 360,000 tested, 2% active; AID 686971
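IDH1KD HT-1080 cells, 750/well, RPMI + 5% FBS; compound pinned after 2 h settling; 48 h, 37 °C; CellTiter-Glo luminescence; % activity normalised to DMSO and no-cell wells; curves fitted, classed by r2 and efficacy.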
A number is an active result. Unless noted, the call rests on the fitted dose curve; in most records, active means well fitted curve in the direction sought with a large enough effect; inconclusive means small, poorly fitted or top-dose-only effect, or another doubt; inactive means no such curve, though single readings can be large; an effect the other way counts as inactive or inconclusive.

What do the screens show for `COc1ccc(CNC(=O)c2ccc3c(c2)N(Cc2ccccc2F)C(=O)c2ccccc2S3(=O)=O)cc1`?
TDP1 cell CPT: inactive; DT40 TDP1 no CPT: inactive

How did COCCCn1c(SCc2nnc(-c3ccc(OC)c(OC)c3)o2)nc2ccccc2c1=O do in these assays?
ELG1 repair inh: 12µM; HT1080-NT tox: inconclusive; TDP1 cell CPT: inconclusive; DT40 TDP1 no CPT: 23µM; IL-1B inflam inh: inconclusive; HT1080 IDH1KD tx: inconclusive

How did O=C(Nc1ccnn1C1CCN(C2CCCCC2)CC1)c1ccccc1 do in these assays?
ELG1 repair inh: inactive; HT1080-NT tox: inactive; TDP1 cell CPT: inconclusive; DT40 TDP1 no CPT: inactive; IL-1B inflam inh: inactive; HT1080 IDH1KD tx: inactive

What do the screens show for `O=C1COC(c2ccccc2O)=NN1CCCl`?
HT1080-NT tox: inactive; TDP1 cell CPT: inactive; DT40 TDP1 no CPT: inconclusive; IL-1B inflam inh: inactive; HT1080 IDH1KD tx: inactive

Results for COc1cc(C(=O)Nc2cccc(-c3nc4cc(C)cc(C)c4o3)c2)cc(OC)c1OC ?
ELG1 repair inh: inconclusive; HT1080-NT tox: inactive; TDP1 cell CPT: inconclusive; DT40 TDP1 no CPT: inactive; IL-1B inflam inh: inactive; HT1080 IDH1KD tx: inactive

How did Cc1ccc(CCNC(=O)c2cc(Nc3ccc(C)c(C)c3)nc3ccccc23)cc1 do in these assays?
TDP1 cell CPT: inactive; DT40 TDP1 no CPT: inconclusive

Results for CC(=O)c1ccc(OCCCC(=O)N2CCN(S(=O)(=O)c3cccs3)CC2)cc1 ?
ELG1 repair inh: inconclusive; HT1080-NT tox: inactive; TDP1 cell CPT: inconclusive; DT40 TDP1 no CPT: 12µM; IL-1B inflam inh: inactive; HT1080 IDH1KD tx: inactive

How did CCN(CC)CCCNC(=O)c1cc2c(-c3cccc(OC)c3)nn(C)c2s1 do in these assays?
ELG1 repair inh: inconclusive; HT1080-NT tox: inconclusive; TDP1 cell CPT: inconclusive; DT40 TDP1 no CPT: 15µM; IL-1B inflam inh: inconclusive; HT1080 IDH1KD tx: inconclusive

How did O=C(/C=C/c1ccc(OCCCF)cc1)N1CCN(Cc2ccccc2)CC1 do in these assays?
ELG1 repair inh: inactive; HT1080-NT tox: inactive; TDP1 cell CPT: inactive; DT40 TDP1 no CPT: inconclusive; IL-1B inflam inh: -52.6; HT1080 IDH1KD tx: inactive

How did COc1ccccc1N1CCN(C(=O)C2CCC(Cn3c(=S)[nH]c4ccccc4c3=O)CC2)CC1 (stereo unspecified) do in these assays?
ELG1 repair inh: inconclusive; HT1080-NT tox: inactive; TDP1 cell CPT: 23.1µM; DT40 TDP1 no CPT: inconclusive; IL-1B inflam inh: inactive; HT1080 IDH1KD tx: inactive

Results for N#Cc1cccc(OC(=O)C2CCN(C(=O)c3ccc(F)cc3)CC2)c1 ?
HT1080-NT tox: inactive; TDP1 cell CPT: inactive; DT40 TDP1 no CPT: inactive; IL-1B inflam inh: inactive; HT1080 IDH1KD tx: inactive

How did COc1cccc(C(=O)Nc2cccc(OCc3cc(=O)n4c5c(sc4n3)CCCC5)c2)c1 do in these assays?
TDP1 cell CPT: inactive; DT40 TDP1 no CPT: inactive

How did COc1cc2ncc(-c3ccccc3)nc2cc1OC do in these assays?
TDP1 cell CPT: 20.6µM; DT40 TDP1 no CPT: 25.1µM

How did CCN(CC)c1ccc(C2NC(=O)c3ccccc3N2)cc1 (stereo unspecified) do in these assays?
HT1080-NT tox: inconclusive; TDP1 cell CPT: 7.31µM; DT40 TDP1 no CPT: 13µM; IL-1B inflam inh: inactive; HT1080 IDH1KD tx: inconclusive

How did CCCCc1nnc(NC(=O)C2CCN(c3ncnc4sc(C)c(C)c34)CC2)s1 do in these assays?
ELG1 repair inh: inactive; HT1080-NT tox: inactive; TDP1 cell CPT: inconclusive; DT40 TDP1 no CPT: inconclusive; IL-1B inflam inh: inactive; HT1080 IDH1KD tx: inactive

How did CCc1ccc2nc(N(CCN(C)C)C(=O)c3ccc4ccccc4c3)sc2c1 do in these assays?
ELG1 repair inh: inactive; HT1080-NT tox: inactive; TDP1 cell CPT: inconclusive; DT40 TDP1 no CPT: inactive; IL-1B inflam inh: -54; HT1080 IDH1KD tx: inactive

Results for CN(C)C(=O)CCc1ccc2c3c([nH]c2c1)[C@]1(CCC2CCCC2)[C@@H](C(=O)N2CCOCC2)C[C@H](CC(=O)NCCC2=CCCCC2)C(=O)N1CC3 ?
ELG1 repair inh: inactive; HT1080-NT tox: inactive; TDP1 cell CPT: 23µM; DT40 TDP1 no CPT: 23µM; IL-1B inflam inh: inactive; HT1080 IDH1KD tx: inconclusive
